PubChem BioAssay (EPA / NIEHS)
Active and inactive are the calls of the source. How the source made its calls: active means hit-call score of the fitted dose curve at least 0.9, where 1 is the maximum; inactive means score below 0.9.

The molecules below were run on Apoptosis regulator Bcl-2 (Homo sapiens) (UniProt P10415) (assay: LTEA_HepaRG_BCL2: Life Technologies and Expression Analysis (LTEA) Assay for Bcl-2 gene using HepaRG (AID 2283475;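 further: BCL2 transcript by TaqMan qRT-PCR normalised to ACTB GAPDH and POLR2A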)). Conditions: mRNA level, 48 h; actives raise or lower the signal.
Chain of Apoptosis regulator Bcl-2 (Homo sapiens) (P10415 whole entry, looked up): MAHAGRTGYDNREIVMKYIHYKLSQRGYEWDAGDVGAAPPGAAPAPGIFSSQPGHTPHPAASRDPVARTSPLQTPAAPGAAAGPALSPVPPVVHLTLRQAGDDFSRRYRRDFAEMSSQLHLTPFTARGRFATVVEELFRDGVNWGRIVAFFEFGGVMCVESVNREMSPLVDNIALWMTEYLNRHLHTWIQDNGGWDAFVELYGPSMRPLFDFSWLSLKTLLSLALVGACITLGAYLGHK
Procedure: LTEA_HepaRG is a cell based, multiplexed-readout assay that uses HepaRG, a human liver cell line, with measurements taken at 48 hours after chemical dosing on a 96-well plate.LTEA_HepaRG_BCL2 is one of 102 assay component(s) measured in the LTEA HepaRG cell culture assay. It is a marker of Cell proliferation, survival, death.Data from the assay component LTEA_HepaRG_BCL2 was analyzed into 1 endpoint. This assay endpoint, LTEA_HepaRG_BCL2, was analyzed with bidirectional fitting relative to DMSO as the negative control and baseline of activity. Using a type of inducible reporter, measures of mRNA induction for gain or loss-of-signal activity can be used to understand regulation of transcription factor activity. To generalize the intended target to other relatable targets, this assay endpoint is annotated to the cell cycle intended target family, where the subfamily is Cell proliferation, survival, death.
A total of 1060 chemcials from the ToxCast library were tested in eight-point concentration-response experiments. Cell culture and cytotoxicity assays were conducted at Thermo Fisher Scientific's Custom Services facility (Madison, WI). A single lot of human HepaRG cells (Thermo Fisher Scientific, Frederick, MD) was used for the cell culture experiments. 96-well format collagen type I coated plates of human HepaRG cells were prepared using established methods. Briefly, cryopreserved HepaRG cells were thawed, plated at a density of approximately 100,000 cells/well in HepaRG Thaw, Plate, and General Purpose media (HPRG770, Thermo Fisher Scientific), and incubated for 48 hours. 0.5% DMSO was selected as vehicle control to balance the requisite need of DMSO in HepaRG cultures to maintain differentiation (for example, baseline metabolism, proportions of hepatocytes vs. cholangiocytes), while enabling further hepatic receptor pathway activation (for example, PXR and CAR) in response to chemical exposure. 48 hours after plating, the culture medium was replaced with HepaRG Serum-Free Incudtion Media. Cells were exposed to each test chemical in duplicate and maintained in CO2 incubators for another 48 hours. Chemical plates were thawed to room temperature and 200x concentrations of treatment groups were prepared. 8-point conentration-reponse curves were made with the highest exposure at 100 uM, followed by half-log dilutions, all in 0.5% DMSO. Each test plate contained variouse controls, induction positive controls (1mM phenobarbital), cytotoxicity positive controls ([…] aflatoxin B1), vehicle controls (0.5% DMSO), and total lysis controls (0.5% DMSO). Cell morphology images were taken using an Essen IncuCyte FLR automated microscope, with six 96-well plates imaged in about 24 minutes. Images were captured and exported and JPEG files. Spent culture media was transfered to black-well plates for the LDH assay, and remaining media was sorted at -80 C for later use. Cells were treated with RLT buffer and frozen until shipped for gene expression analysis. Total RNA was isolated from the cell suspension in 75 uL of Buffer RLT (Qiagen, Germantown, MD 20874) by Quintiles/Expression Analysis (Durham, NC) using a custom isolation procedure. Total RNA from each plate well was transferred to a preamplification plate. Fluidigm's 96.96 Dynamic ArrayTM (Fluidigm, Amsterdam, the Netherlands) technology was used for gene expression analyses by quantitative reverse transcription polymerase chain reaction (qRT-PCR, performed by Quintiles/Expression Analysis, Durham, NC)89. Standard TaqManTM Assays (Applied Biosystems/ThermoFisher Scientific, Foster City, CA) were used to assess the expression of 93 genes selected based on their selectivity and sensitivity to important hepatic receptors known to be modulated by environmental chemicals; importance in human hepatocyte functionality; and hepatotoxicity. […]

SMILES	outcome	AC50
CCCCOC(=O)c1ccccc1C(=O)O	inactive	
CSC1=N[C@@](C)(c2ccccc2)C(=O)N1Nc1ccccc1		30.2 µM (active)
CC(=NC#N)N(C)Cc1ccc(Cl)nc1	inactive	
COP(=O)(OC)SCn1c(=O)oc2cc(Cl)cnc21		50 µM (active)
CNc1cnn(-c2cccc(C(F)(F)F)c2)c(=O)c1Cl	inactive	
C[Si](Cn1cncn1)(c1ccc(F)cc1)c1ccc(F)cc1		35 µM (active)
CCc1cccc(CC)c1N(COC)C(=O)CCl	inactive	
CC(C)[C@H](C(=O)O[C@H](C#N)c1cccc(Oc2ccccc2)c1)c1ccc(Cl)cc1	inactive	
C[N+]1(C)CCCCC1	inactive	
COP(=O)(NC(C)=O)SC (stereo not given)	inactive	
CCOP(=O)(NC(C)C)Oc1ccc(SC)c(C)c1 (stereo not given)	inactive	
CC1=NNC(=O)N(/N=C/c2cccnc2)C1	inactive	
Nc1nc(N)nc(NC2CC2)n1	inactive	
CCCOc1nn(C(=O)NS(=O)(=O)c2ccccc2C(=O)OC)c(=O)n1C	inactive	
CCCCN(CC)c1c([N+](=O)[O-])cc(C(F)(F)F)cc1[N+](=O)[O-]	inactive	
CSc1nnc(C(C)(C)C)c(=O)n1N	inactive	
CCOP(=S)(OCC)Oc1ccc2c(C)c(Cl)c(=O)oc2c1	inactive	
Cc1cc(C2CC2)nc(Nc2ccccc2)n1	inactive	
CC[C@H](C)[C@H]1O[C@]2(C=C[C@@H]1C)C[C@@H]1C[C@@H](C/C=C(\C)[C@@H](O[C@H]3C[C@H](OC)[C@@H](O[C@H]4C[C@H](OC)[C@@H](NC)[C@H](C)O4)[C@H](C)O3)[C@@H](C)/C=C/C=C3\CO[C@@H]4[C@H](O)C(C)=C[C@@H](C(=O)O1)[C@]34O)O2	inactive	
CNC(=O)Oc1cccc2c1OC(C)(C)O2	inactive	

SMILES	outcome	AC50
C=C(C)[C@H]1Cc2c(ccc3c2O[C@@H]2COc4cc(OC)c(OC)cc4[C@@H]2C3=O)O1		2.94 µM (active)
O=C(O)c1cc(Oc2ccc(C(F)(F)F)cc2Cl)ccc1[N+](=O)[O-]	inactive	
COc1cc(OC)nc(Sc2cccc(Cl)c2C(=O)O)n1	inactive	
CCCSP(=O)(OCC)Oc1ccc(Br)cc1Cl (stereo not given)	inactive	
CN(C)C(=O)Nc1cccc(C(F)(F)F)c1	inactive	
CN1COCN(Cc2cnc(Cl)s2)C1=N[N+](=O)[O-]	inactive	
COc1cccc(C(=O)NN(C(=O)c2cc(C)cc(C)c2)C(C)(C)C)c1C	inactive	
CCC(CC)Nc1c([N+](=O)[O-])cc(C)c(C)c1[N+](=O)[O-]	inactive	
N#CSCSC#N	inactive	
C#CCC1=C(C)C(OC(=O)C2C(C=C(C)C)C2(C)C)CC1=O (stereo not given)	inactive	
CCOP(=S)(OCC)OC(Cl)C(Cl)(Cl)Cl (stereo not given)	inactive	
FC(F)C(F)(F)OCC(Cn1cncn1)c1ccc(Cl)cc1Cl (stereo not given)		30.2 µM (active)
CCCOCC(=Nc1ccc(Cl)cc1C(F)(F)F)n1ccnc1	inactive	
O=c1ccc(=O)[nH][nH]1	inactive	
CCOP(=O)(OCC)Oc1cc(C)nc(C(C)C)n1	inactive	
CCOP(=S)(OCC)SCCSCC	inactive	
CNC(=O)ON=C(C)SC	inactive	
CCc1cccc(C)c1N(C(=O)CCl)C(C)COC (stereo not given)	inactive	
CCc1cnc(C2=NC(C)(C(C)C)C(=O)N2)c(C(=O)O)c1 (stereo not given)	inactive	
CCNc1nc(Cl)nc(NC(C)(C)C#N)n1	inactive	
